Source: PubChem
GRP78 ERSR act = induces the endoplasmic reticulum stress response in human glioma cells; U87-MG GRP78 promoter luciferase reporter, 16 h; Potency, µM, for the others: top-dose activation, usual class: activators; 0.02% of 420,000 active; note: potency is the fitted concentration of half-maximal effect; series mostly up to about 76 µM; % of control where 0% means no effect; nearly all actives have a fitted effect of over 35% in size
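Stably transfected U87-MG glioma cells carrying a GRP78-based luciferase sensor; 16 h compound incubation. Luminescence end-point read 10 min after Bright-Glo addition at room temperature.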
TCR activator = activators of T cell receptors. AID 504894. Potency, µM (series often up to 9.22 µM), for the others: at the highest dose activation of IL-2 secretion, most hits filed as activators. 330,000 tested, under 10 active. primary human leukocytes, anti-CD3, IL-2 HTRF, 48 h; note: % of control where 0% means no effect
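Using a-CD3 beads without co-stimulation, primary human leukocytes were exposed to compounds for 48 hr. An HTRF IL-2 kit measured the cytokine, with europium-to-d2 energy transfer producing emission at 665nm upon 320nm excitation.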
LDHA inh = blocks human lactate dehydrogenase A. P00338. purified LDHA, NADH/diaphorase-resazurin fluorescence; hits give low values. activity change, % (values are at about 110 or 230 µM). 0.15% of 480,000 active. AID 1347041; in the data active = activity change below about -30%; inconclusive = mostly about -25% to -30%;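 note: plate controls were DMSO wells for no effect and wells without enzyme for full effect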
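Human LDH5 (2 nM) was incubated with 0.06 mM NADH and 0.2 mM pyruvate for 5 min at room temperature in Tris pH 7.4. Remaining NADH was coupled through diaphorase/resazurin, and resorufin fluorescence was read at 0 and 20 min.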
TSHR antagonist = human thyrotropin receptor antagonism. 0.2% of 330,000 active. TSHR-expressing cells, TSH-stimulated cAMP HTRF, 2 h; hits give low values. AID 504810. P16473. activity change, negative = inhibition, % at 11.5 µM;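 active = activity change below a set negative limit, meaning inhibition stronger than a set level, cut at about -70% in these data; inconclusive = activity change between two set negative limits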; note: % is set by controls: 0 for no effect and ±100 for the full control effect
Target sequence (P16473 whole entry, looked up): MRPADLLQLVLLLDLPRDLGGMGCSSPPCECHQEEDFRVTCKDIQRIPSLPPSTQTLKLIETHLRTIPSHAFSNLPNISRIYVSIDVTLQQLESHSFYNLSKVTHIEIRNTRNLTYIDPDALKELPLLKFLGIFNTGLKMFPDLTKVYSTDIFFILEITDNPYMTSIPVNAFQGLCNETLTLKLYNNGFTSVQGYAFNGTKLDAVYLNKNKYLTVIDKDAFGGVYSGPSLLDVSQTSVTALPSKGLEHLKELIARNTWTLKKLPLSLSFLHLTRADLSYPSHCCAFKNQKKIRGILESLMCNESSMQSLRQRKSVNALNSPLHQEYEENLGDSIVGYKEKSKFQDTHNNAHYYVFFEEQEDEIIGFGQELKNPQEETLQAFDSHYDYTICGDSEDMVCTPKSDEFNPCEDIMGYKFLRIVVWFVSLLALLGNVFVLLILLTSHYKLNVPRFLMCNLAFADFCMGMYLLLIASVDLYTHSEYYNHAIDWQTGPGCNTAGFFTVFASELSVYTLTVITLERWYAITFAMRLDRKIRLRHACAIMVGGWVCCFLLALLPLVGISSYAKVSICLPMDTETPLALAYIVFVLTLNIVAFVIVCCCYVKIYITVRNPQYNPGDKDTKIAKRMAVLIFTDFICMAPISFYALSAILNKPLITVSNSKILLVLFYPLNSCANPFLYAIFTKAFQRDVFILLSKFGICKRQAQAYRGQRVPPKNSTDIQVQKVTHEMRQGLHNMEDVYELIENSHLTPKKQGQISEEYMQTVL
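Freshly harvested TSHR cells receive pin-tooled compound, then EC80 TSH at 4nM final. After 2 hours at 37 deg C, antibody in lysis buffer and cAMP-d2 are added; 30 minutes at ambient temperature precede the HTRF read.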
RGS4 inh = inhibitors of human regulator of G protein signaling 4; P49798; Transcreener GDP fluorescence polarization, RGS4-accelerated GTP hydrolysis; Potency, µM (top dose mostly 114 µM), for inactives: at the highest dose activity change, negative = inhibition, actives largely listed as inhibitors; 0.039% of 390,000 active; note: potency is the fitted concentration of half-maximal effect; % is set by controls: 0 for no effect and ±100 for the full control effect; nearly all actives have a fitted effect of over 75% in size
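MLSMR compounds (23 nl, pin-transferred) preincubated 10 min at room temperature with a 500nM (2x) first reagent, then RGS4 at 900nM (2x) plus Transcreener GDP mix added; fluorescence polarization (620/688 nm) read before and after 90 min at 30 °C.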
pAkt inh = inhibitors of Akt phosphorylation | activity change, % for hits at 50 µM | Neuro2A IGF-stimulated pAkt S473 HTRF, 20 min; hits give low values | 0.32% of 360,000 active; in the data active = activity change below about -80%; inconclusive = mostly about -51% to -80%; note: % is set by controls: 0 for no effect and ±100 for the full control effect
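Neuro2A cells (4,500/well, DMEM with 0.5% FBS) were treated with compound at a single 50 µM final concentration, stimulated with 6 nM IGF for 20 min at 37 °C, and lysed. Phospho-Akt Ser473 was read by HTRF as 665/615 ratio ×10^4.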
An asterisk follows results filed as active; i = inactive; u = inconclusive; x = no result given; [ ] = dose if it differs, or a comment. Rows were chosen to be rich in hits. Some 0.55% of all compounds tested hit in one or more screens of this group. Unless noted, calls come from the whole dose curve; as a rule, active = well fitted curve in the direction sought with a large enough effect; inconclusive = small, poorly fitted or top-dose-only effect, or another doubt; inactive = no such curve, though single readings can be large; an effect the other way counts as inactive or inconclusive.

SMILES	GRP78 ERSR act	TCR activator	LDHA inh	TSHR antagonist	RGS4 inh	pAkt inh
COCCNC(=O)CN(c1ccc(OC)c(OC)c1)S(=O)(=O)c1ccc(C)cc1	-2.5%	-1.1%	-2.5	4.3	1.5%	-128.9%*
CCOc1ccc2[nH]c(=O)c(CN(Cc3ccccc3)C(=O)N3CCCC3)cc2c1	-2.1%	-2.7%	-7.4	7.4	-23.1%	-131.5%*
O=c1[nH]nc(Sc2ncnc3sccc23)n1CCc1ccccc1	-12.0%	1.3%	1.0	-0.3	-6.0%	-98.8%*
Cc1cc(C)c(C#N)c(SCc2ccc(C#N)cc2)n1	-3.5%	-5.2%	-2.8	-0.9	-19.3%	-92.2%*
Cc1nccn1CC(=O)N/N=C/c1cc(Br)cs1	-2.7%	2.4%	-12.4	3.5	-12.2%	i
Cc1ccc(CNc2ccc(N3CCCCC3)cc2)s1	x	x	12.4	x	x	x
Cc1ccc(Oc2cc(NC(=O)CCCn3nc([N+](=O)[O-])cc3C)cc([N+](=O)[O-])c2)cc1	-2.7%	6.1%[46.1 µM]	-3.6	-70.5*	8.0%	i
Cc1ccc(C2(c3ccc(C)cc3)SC(=S)c3ccccc32)cc1	x	x	0.8	x	x	x
Cc1ccc(N2C(=O)[C@@H]3Cc4ccccc4CN3C2=O)cc1	0.6%	-5.6%	-0.7	-4.4	-17.2%	i
CC(C)Cn1c(-c2csc3c2CCCC3)n[nH]c1=S	-5.3%	-2.0%	-0.2	-82.5*	u	i
Cc1ccc(OCCSCc2nc3ccccc3[nH]2)cc1	0.1%	-8.2%	-2.7	-11.2	-5.7%	-97.6%*
CSc1ccc(/C=N/Nc2ccc(F)cc2F)cc1	x	x	11.9	x	x	x
COC(CNC(=O)c1cn(C)c2ccc(S(=O)(=O)N3CCOCC3)cc2c1=O)OC	-2.9%	0.6%	-4.6	-118.4*	-5.9%	i
COc1ccc2nc(SCC(=O)N3N=C(c4cccs4)CC3c3ccco3)[nH]c2c1 (stereo not given)	x	x	13.9	x	x	x
Nc1ncnc2c1ncn2[C@@H]1O[C@H](COP(=O)(O)OP(=O)(O)OP(=O)(O)OP(=O)(O)OC[C@@H]2O[C@H](n3cnc4c(N)ncnc43)[C@@H](O)[C@H]2O)[C@@H](O)[C@H]1O	1.6%	x	x	13.4	2.99µM*	x
c1ccc(-c2cc(-c3ccccc3)[o+]c(-c3ccccc3)c2)cc1	x	x	-0.8	x	x	x
CN(CCOc1cccc(Cl)c1)Cc1cc(=O)oc2cc(O)ccc12	x	x	-0.8	x	x	x
COc1ccc(NC(=O)CSc2nc3[nH]c(=O)[nH]c(=O)c3s2)cc1OC	-3.5%	7.5%	-3.4	-73.4*	-40.9%	i
Cc1cc(C)c(C#N)c(SCc2ccc(F)cc2)n1	-3.6%	4.6%	-1.0	16.6	-10.9%	i
Cc1cc(C)n(Cc2ccc(C(=O)N/N=C/c3ccc(-c4ccc([N+](=O)[O-])cc4)o3)o2)n1	-7.4%	x	-65.3*	-23.9	u	i
Nc1nc(Cl)nc2c1ncn2[C@@H]1O[C@H](COP(=O)(O)OP(=O)(O)OP(=O)(O)O)[C@@H](O)[C@H]1O	-3.6%	x	x	-6.5	0.532µM*	x
CCOc1ccc2nc(S(=O)(=O)NC(=O)C3(C)CCN3C(=O)c3cc(C)n(C)n3)sc2c1 (stereo not given)	-2.0%	x	-66.6*	x	x	i
N#CC1=C(N)OC2=C(C(=O)CC(c3ccco3)C2)C1c1ccc(OCc2c(F)cccc2Cl)cc1 (stereo not given)	2.2%	7.8%	-4.6	-16.8	-34.3%	-112.2%*
O=C(CCNC(=O)Cn1cnc2ccccc2c1=O)NCC1CCCO1 (stereo not given)	-5.7%	4.7%	-3.3	5.1	-29.8%	i
CCOC(=O)C(CC)n1cnc2c(oc3ccccc32)c1=O (stereo not given)	-1.9%	-2.1%	-5.3	-0.8	4.5%	-113.2%*
COCc1c(C(=O)OCC(=O)c2c(N)n(CC(C)C)c(=O)n(C)c2=O)oc2ccccc12	-0.5%	-10.2%	-5.0	4.0	15.8%	-103.3%*
Nc1c(C(=O)NCc2ccc3c(c2)OCO3)nnn1CC(=O)Nc1ccc(Br)cc1	-9.5%	2.5%	-6.3	-114.4*	12.9%	x
S=c1[nH]nc(COc2ccccc2)n1Cc1ccccc1	-3.2%	0.5%[46.1 µM]	0.6	2.1	-43.5%	i
CC(Cc1ccco1)NC(=O)c1ccc(Cl)c(S(C)(=O)=O)c1 (stereo not given)	x	x	-37.2*	x	x	x
CC(=O)Nc1sc2c(c1C#N)CCCCC2	5.7%	-1.0%[46.1 µM]	-4.8	37.1	-14.2%	i
